The values below come from the supplement of paper PMC8866396.

± gives the standard deviation of the averaged measurements.

For one experiment, the system named is IL-6-GFP PC-9GR. Briefly: cell viability (CCK-8 OD) relative to DMSO control (fraction of control); higher = more viable cells. As to conditions: compound concentration: 10 uM; treatment time: 48 h. Summed up:
(§1)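 PC-9 and PC-9GR lung cancer cells overexpressing IL-6-GFP from a lentiviral construct were plated at 3000 cells/well in 96-well plates. Each compound from a purchased 510-compound library was added at a final 10 μM for 48 h, with a parallel plate set used for GFP imaging. Viability was measured by CCK-8 absorbance and expressed as each well's optical density divided by the vehicle (DMSO) control well, from two independent replicates.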

In a further experiment the test system is IL-6-GFP PC-9. Described as above. The note with it: compound concentration: 10 uM; treatment time: 48 h. In outline: as §1

Turning to `CC(C)C(=O)OCC(=O)C12OC(C3CCCCC3)OC1CC1C3CCC4=CC(=O)C=CC4(C)C3C(O)CC12C` (configuration not stated) [Ciclesonide], the cell viability was 0.855 ± 0.11 with IL-6-GFP PC-9GR and 0.894 ± 0.16 in the experiment on IL-6-GFP PC-9.

Regarding `COc1c2occc2cc2ccc(=O)oc12` [Methoxsalen], the cell viability in the experiment on IL-6-GFP PC-9GR was determined as 0.933 ± 0.062; with IL-6-GFP PC-9 it was 0.839 ± 0.23.

`Cc1cc2ncc(C(=O)NCC(C)(C)NCC(=O)N3CCCC3C#N)cn2n1` (configuration not stated) [Anagliptin]: the cell viability with IL-6-GFP PC-9GR was -0.0161 ± 0.12; in the experiment with IL-6-GFP PC-9, 1.23 ± 0.022.

Turning to `NC(=S)N/N=C/c1ncccc1N` [Triapine], the cell viability was determined as 0.255 ± 0.16 with IL-6-GFP PC-9GR and 0.287 ± 0.024 with IL-6-GFP PC-9.

Take `O=C(O)CCCCC1CCSS1` (stereo not drawn) [(+)-α-Lipoic acid]: the cell viability was found to be 1.26 ± 0.2 with IL-6-GFP PC-9GR and 1.21 ± 0.024 in the experiment with IL-6-GFP PC-9.

Consider `CN(C)CCCOc1nn(Cc2ccccc2)c2ccccc12.Cl` [Benzydamine HCl], for which the figures for the cell viability in the experiment on IL-6-GFP PC-9GR and in the experiment with IL-6-GFP PC-9 were 0.996 ± 0.23 and 0.549 ± 0.52, respectively.

Regarding `COC1=C(OC)C(=O)C(CCCCCCCCCCO)=C(C)C1=O` [Idebenone], the cell viability came to 1.12 ± 0.088 in the experiment on IL-6-GFP PC-9GR and 0.816 ± 0.0099 in the experiment on IL-6-GFP PC-9.

In the case of `CNC1CCC(c2ccc(Cl)c(Cl)c2)c2ccccc21.Cl` (configuration not stated) [Sertraline HCl], the cell viability in the experiment on IL-6-GFP PC-9GR stood at 0.338 ± 0.063; in the experiment on IL-6-GFP PC-9 it was 0.664 ± 0.35.

As for `CC(Cn1ccc(-c2ccc(C#N)c(Cl)c2)n1)NC(=O)c1cc(C(C)O)[nH]n1` (configuration not stated) [Darolutamide (ODM-201)], the results for the cell viability with IL-6-GFP PC-9GR and in the experiment with IL-6-GFP PC-9 were 0.858 ± 0.18 and 0.962 ± 0.21, respectively.

For `NC1CCCCC1N.O=C([O-])C(=O)[O-].[Pt+2]` (configuration not stated) [Oxaliplatin], the cell viability with IL-6-GFP PC-9GR is 0.678 ± 0.016; in the experiment with IL-6-GFP PC-9, 1.2 ± 0.099.

`CCC1(O)CC2CN(CCc3c([nH]c4ccccc34)C(C(=O)OC)(c3cc4c(cc3OC)N(C=O)C3C(O)(C(=O)OC)C(OC(C)=O)C5(CC)C=CCN6CCC43C65)C2)C1.O=S(=O)(O)O` (configuration not stated) [Vincristine sulfate]: the figures for the cell viability in the experiment with IL-6-GFP PC-9GR and with IL-6-GFP PC-9 were 0.587 ± 0.086 and 0.553 ± 0.11, respectively.

As to `COc1cc(Nc2c(C#N)cnc3cc(OCCCN4CCN(C)CC4)c(OC)cc23)c(Cl)cc1Cl` [Bosutinib (SKI-606)], the figures for the cell viability with IL-6-GFP PC-9GR and with IL-6-GFP PC-9 were 0.448 ± 0.011 and 0.429 ± 0.064, respectively.

Regarding `CC(C)c1nc(CN(C)C(=O)NC(CCN2CCOCC2)C(=O)NC(CCC(Cc2ccccc2)NC(=O)OCc2cncs2)Cc2ccccc2)cs1` (configuration not stated) [Cobicistat (GS-9350)], the cell viability with IL-6-GFP PC-9GR came out at 0.989 ± 0.11; in the experiment on IL-6-GFP PC-9, 1.14 ± 0.22.

As for `COc1cc2nccc(Oc3ccc(NC(=O)NC4CC4)c(Cl)c3)c2cc1C(N)=O` [Lenvatinib (E7080)], the cell viability turned out to be 1.11 ± 0.064 in the experiment on IL-6-GFP PC-9GR and 0.9 ± 0.081 with IL-6-GFP PC-9.

As to `CC(C)Cc1ccc(C(C)C(=O)O)cc1.NCCCCC(N)C(=O)O` (configuration not stated) [Ibuprofen Lysine], the figures for the cell viability in the experiment on IL-6-GFP PC-9GR and in the experiment on IL-6-GFP PC-9 were 1.28 ± 0.21 and 1.25 ± 0.29, respectively.

For `Cl.N=C1CCCN1Cc1[nH]c(=O)[nH]c(=O)c1Cl.O=c1[nH]c(=O)n(C2CC(O)C(CO)O2)cc1C(F)(F)F.O=c1[nH]c(=O)n(C2CC(O)C(CO)O2)cc1C(F)(F)F` (configuration not stated), the cell viability in the experiment on IL-6-GFP PC-9GR came out at 0.556 ± 0.067; in the experiment with IL-6-GFP PC-9, 0.812 ± 0.28.

Turning to `C/C=C(/C(=C/C)c1ccc(O)cc1)c1ccc(O)cc1` [Dienestrol], the cell viability in the experiment with IL-6-GFP PC-9GR came to 1.06 ± 0.025; in the experiment with IL-6-GFP PC-9, 1.16 ± 0.093.

For the compound `CCOC(=O)C(CCc1ccccc1)NC1CSC(c2cccs2)CN(CC(=O)O)C1=O` (configuration not stated) [Temocapril], the cell viability was 0.726 ± 0.078 with IL-6-GFP PC-9GR and 1.14 ± 0.099 in the experiment with IL-6-GFP PC-9.

With `CCC(c1ccc(O)cc1)C(CC)c1ccc(O)cc1` (configuration not stated) [Hexestrol], the cell viability with IL-6-GFP PC-9GR is 1.28 ± 0.31; with IL-6-GFP PC-9, 1.16 ± 0.15.

On to `CNCC(O)c1ccc(O)c(O)c1.O=C(O)C(O)C(O)C(=O)O` (configuration not stated) [Epinephrine bitartrate], for which the cell viability in the experiment on IL-6-GFP PC-9GR was 1.17 ± 0.15; in the experiment on IL-6-GFP PC-9 it was 1.2 ± 0.022.

With `CCOc1cc2ncc(C#N)c(Nc3ccc(OCc4ccccn4)c(Cl)c3)c2cc1NC(=O)/C=C/CN(C)C` [Neratinib (HKI-272)], the cell viability in the experiment with IL-6-GFP PC-9GR stood at 0.795 ± 0.045; with IL-6-GFP PC-9, 0.506 ± 0.052.

As to `CCN1CCN(Cc2ccc(Nc3ncc(F)c(-c4cc(F)c5nc(C)n(C(C)C)c5c4)n3)nc2)CC1` [Abemaciclib], the cell viability came to 0.668 ± 0.14 in the experiment on IL-6-GFP PC-9GR and 0.746 ± 0.094 with IL-6-GFP PC-9.

For `COc1cc(C2c3cc4c(cc3C(OC3OC5COC(C)OC5C(O)C3O)C3COC(=O)C23)OCO4)cc(OC)c1O` (configuration not stated) [Etoposide], the cell viability worked out at 0.779 ± 0.033 in the experiment with IL-6-GFP PC-9GR and 0.537 ± 0.17 in the experiment on IL-6-GFP PC-9.

Turning to `CCC1(O)CC2CN(CCc3c([nH]c4ccccc34)C(C(=O)OC)(c3cc4c(cc3OC)N(C)C3C(O)(C(=O)OC)C(OC(C)=O)C5(CC)C=CCN6CCC43C65)C2)C1.O=S(=O)(O)O` (configuration not stated) [Vinblastine sulfate], the results for the cell viability in the experiment on IL-6-GFP PC-9GR and with IL-6-GFP PC-9 were 0.475 ± 0.069 and 0.655 ± 0.084, respectively.

Consider `CC(=O)Oc1cccc2c1C(=O)c1c(OC(C)=O)cc(C(=O)O)cc1C2=O` [Diacerein], for which the values for the cell viability in the experiment on IL-6-GFP PC-9GR and with IL-6-GFP PC-9 were 1.14 ± 0.39 and 0.97 ± 0.034, respectively.

In the case of `C#Cc1cccc(Nc2ncnc3cc4c(cc23)OCCOCCOCCO4)c1` [Icotinib], the cell viability with IL-6-GFP PC-9GR was 1.18 ± 0.048; with IL-6-GFP PC-9 it was 0.58 ± 0.11.

On to `CC(=O)Nc1ccccc1` [Acetanilide], for which the cell viability in the experiment with IL-6-GFP PC-9GR was 1.31 ± 0.19; in the experiment on IL-6-GFP PC-9, 1.24 ± 0.12.

With `O.O.O=C([O-])CCNC(=O)c1ccc(N=Nc2ccc(O)c(C(=O)[O-])c2)cc1.[Na+].[Na+]` [Balsalazide disodium], the cell viability in the experiment with IL-6-GFP PC-9GR was 1.24 ± 0.25; in the experiment on IL-6-GFP PC-9 it was 1.34 ± 0.11.

As to `CCc1cccc2c3c([nH]c12)C(CC)(CC(=O)O)OCC3` (configuration not stated) [Etodolac], the cell viability with IL-6-GFP PC-9GR was 1.22 ± 0.018; with IL-6-GFP PC-9, 0.989 ± 0.076.

For the compound `CC(OCC1(c2ccccc2)CCC2(CCC(=O)N2)CN1)c1cc(C(F)(F)F)cc(C(F)(F)F)c1` (configuration not stated) [Rolapitant], the cell viability with IL-6-GFP PC-9GR is 0.76 ± 0.035; in the experiment with IL-6-GFP PC-9, 0.853 ± 0.26.

With `CC1(C)OC2CC3C4CCC5=CC(=O)C=CC5(C)C4(F)C(O)CC3(C)C2(C(=O)CO)O1` (configuration not stated) [Triamcinolone Acetonide], the cell viability is 1.15 ± 0.023 in the experiment on IL-6-GFP PC-9GR and 0.9016 ± 0.0065 in the experiment with IL-6-GFP PC-9.
